# FLuc inh-1 = inhibitors of firefly (Photinus pyralis) luciferase; purified P. pyralis luciferase, luminescence, biochemical; Potency, µM (doses to about 115 µM), most hits filed as inhibitors; actives 2.5% (n = 76,000); AID 1347043; further: nearly all actives have a fitted effect of over 65% in size
#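 Biochemical qHTS: compound (6-point titration) added to 10uM D-luciferin plus 10uM ATP in Tris acetate pH 7.5 buffer with Mg, Tween-20 and BSA, then purified enzyme at 10nM; light output imaged.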
# 3T3 cytotox = cytotoxic compounds in NIH 3T3 cells | actives 4.3% (n = 94,000) | AID 1345082 | Potency, µM (highest dose often 96.7 µM), usual class: inhibitors | NIH 3T3 viability, CellTiter-Glo ATP luminescence, 48-72 h; further: nearly all actives have a fitted effect of over 55% in size
#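 Cytotoxicity is measured as loss of cellular ATP: NIH 3T3 cells (400/well) are exposed to compound for 48 or 72 hr at 37 °C, then CellTiter-Glo luminescence is imaged after 10 min at room temperature.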
# HEK cytotox = kills HEK 293 cells | HEK 293 viability, ATP luminescence (CellTiter-Glo), 48-72 h | Potency, µM (series often up to 115 µM), actives largely listed as inhibitors | actives 6.6% (n = 94,000); further: nearly all actives have a fitted effect of over 60% in size
#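 250 HEK 293 cells/well; compound by pintool; incubated 48 or 72 hr at 37 degree Celsius; CellTiter-Glo added, 10 min RT, luminescence imaged.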
# NPR1 antag = antagonists of human natriuretic peptide receptor Npr1; P16066; HEK293 hNpr1 GloSensor cGMP, ANP-stimulated luminescence; Potency, µM (titrated, usually from 46.3 µM), actives largely listed as inhibitors; actives 1.6% (n = 76,000); AID 1347048; calls by dose curve; further: nearly all actives have a fitted effect of over 60% in size
# Target sequence (P16066 whole entry, looked up): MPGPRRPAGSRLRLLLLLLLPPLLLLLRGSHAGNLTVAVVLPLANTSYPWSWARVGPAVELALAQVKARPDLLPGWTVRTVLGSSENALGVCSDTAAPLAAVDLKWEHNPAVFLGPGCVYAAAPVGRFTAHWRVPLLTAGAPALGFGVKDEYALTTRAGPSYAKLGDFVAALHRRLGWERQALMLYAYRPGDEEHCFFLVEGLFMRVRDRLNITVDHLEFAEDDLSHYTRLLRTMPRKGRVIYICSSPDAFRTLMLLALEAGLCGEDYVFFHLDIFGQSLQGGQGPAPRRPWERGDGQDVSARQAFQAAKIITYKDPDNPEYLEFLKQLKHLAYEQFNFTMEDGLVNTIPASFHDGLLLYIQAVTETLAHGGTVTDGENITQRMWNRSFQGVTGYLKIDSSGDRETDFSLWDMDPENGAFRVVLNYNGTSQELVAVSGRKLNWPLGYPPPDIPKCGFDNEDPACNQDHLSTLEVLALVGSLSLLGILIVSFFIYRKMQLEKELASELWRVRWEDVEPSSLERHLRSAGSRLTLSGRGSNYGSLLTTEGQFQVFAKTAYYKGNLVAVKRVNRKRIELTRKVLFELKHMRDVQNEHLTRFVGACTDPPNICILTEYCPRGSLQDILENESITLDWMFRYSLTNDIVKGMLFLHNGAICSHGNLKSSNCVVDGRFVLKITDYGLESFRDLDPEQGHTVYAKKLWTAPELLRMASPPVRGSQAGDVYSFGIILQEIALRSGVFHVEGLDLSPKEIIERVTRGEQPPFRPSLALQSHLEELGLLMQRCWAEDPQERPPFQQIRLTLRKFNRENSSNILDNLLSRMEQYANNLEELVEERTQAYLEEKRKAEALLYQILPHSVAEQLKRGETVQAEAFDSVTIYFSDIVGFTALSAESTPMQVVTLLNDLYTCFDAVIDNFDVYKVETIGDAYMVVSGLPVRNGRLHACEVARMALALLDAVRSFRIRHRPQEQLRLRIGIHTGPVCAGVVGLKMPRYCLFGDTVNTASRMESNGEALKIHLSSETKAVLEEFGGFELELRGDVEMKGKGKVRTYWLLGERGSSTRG
#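 Compound pre-incubated 30 min at room temperature on GloSensor-loaded HEK293 cells stably carrying hNpr1 and the pGS-40F cGMP biosensor. Stimulation uses hNppA at 0.1 nM final; luminescence is taken at baseline and 20 min post-agonist.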
# FLuc SDR -ATP = stabilizes firefly luciferase without ATP; shares compounds with FLuc inh-1; Purified FLuc-C-HiBiT, Nano-Glo HiBiT luminescence, no ATP; Potency, µM (series often up to 32.7 µM), hits mostly activators; actives 7.8% (n = 1,300); AID 1963318; further: nearly all actives have a fitted effect of over 55% in size
# FLuc SDR ATP = stabilizes firefly luciferase with ATP present | AID 1963319 | actives 8.7% (n = 1,300) | purified FLuc-C-HiBiT + ATP, HiBiT complementation luminescence | Potency, µM (highest dose often 32.7 µM), usual class: activators | shares compounds with FLuc inh-1;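 further: signal reports ligand binding via conformational change of the enzyme rather than luciferase catalysis; nearly all actives have a fitted effect of over 55% in size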
# FLuc inh-2 = inhibitors of firefly luciferase enzymatic activity; AID 1963320; actives 42% (n = 1,300); Potency, µM (highest dose often 32.7 µM), usual class: inhibitors; purified FLuc-C-HiBiT enzyme, luciferin luminescence; shares compounds with FLuc inh-1; further: nearly all actives have a fitted effect of over 70% in size
# Hits are given with their value; i = inactive; ? = inconclusive; nt = no result shown. Compounds with a hit are over-represented: about 11% of the library has one in this group of screens. Unless noted, the call rests on the fitted dose curve; in most records, active means well fitted curve in the direction sought with a large enough effect; inconclusive means small, poorly fitted or top-dose-only effect, or another doubt; inactive means no such curve, though single readings can be large; an effect the other way counts as inactive or inconclusive.
SMILES,FLuc inh-1,3T3 cytotox,HEK cytotox,NPR1 antag,FLuc SDR -ATP,FLuc SDR ATP,FLuc inh-2
Cc1ccc(NC(=O)Nc2ccc(C)n(CC(=O)NC(C)(C)C)c2=O)cc1,4µM,i,?,i,?,?,3.9µM
CC(C)NC(=O)c1cc(-c2ccc(Cl)cc2Cl)nc2c1cnn2C,nt,?,i,nt,nt,nt,nt
Cc1ccc(NC(=O)Nc2ccccc2)c(=O)n1CC(=O)NCC1CCCO1 (centres undefined),14µM,?,i,i,?,?,?
COCc1ccc2c(c1)c(OC(C)(C)C(=O)NCCN1CCOCC1)nn2Cc1cccnc1,i,?,i,i,nt,nt,nt
COc1ccccc1C(=O)Nc1ccc(-c2nc3ccccc3s2)c(C)c1,nt,nt,nt,nt,i,i,?
c1ccc(Nc2cc3c(cn2)NCCN(Cc2ccccn2)C3)cc1,i,i,?,i,nt,nt,nt
COc1ccc2nc(C[C@@H]3C[C@@H](C(C)C)[C@H](CNC(=O)CCC(=O)O)C=C3C)[nH]c2c1,i,i,i,i,nt,nt,nt
Cc1cccc(C(=O)Nc2nc3c(s2)CCCC3)c1,nt,nt,nt,nt,?,?,2.48µM
CN(C)C(=O)c1ccc(-c2nnc3ccc(NC(=O)C4CCC4)cn23)cc1,?,i,?,i,nt,nt,nt
O=C(Nc1ccc2c(c1)OCCO2)N1CCCC(c2nc(C3CCOCC3)no2)C1 (centres undefined),13µM,i,i,i,i,i,?
CCOc1ccc(Cc2nc(C3CC(=O)N(C4CCCCC4)C3)no2)cc1 (centres undefined),i,i,?,i,nt,nt,nt
O=C(Nc1cccc(-c2nc3ccccc3[nH]2)c1)c1ccccc1F,nt,nt,nt,nt,i,i,?
CN(C)c1ccc(-c2noc([C@@H]3CCCN3Cc3cnc4ccccc4c3)n2)cn1,14.1µM,?,?,14.1µM,i,i,i
O=c1oc2c(CN3CCCC3)c(O)ccc2cc1-c1ccccc1,nt,nt,nt,nt,i,i,i
Cc1cccc(OCCc2noc(C3CN(C(=O)Nc4ccc5c(c4)OCCO5)C3)n2)c1,3.5µM,?,?,?,?,i,7µM
COc1cccc(Nc2nc(-c3ccccc3)no2)c1,0.794µM,44.7µM,?,8.91µM,?,?,6.24µM
CC1(NC(=O)C2CC2)CN(Cc2nc(-c3ccccc3)cs2)C1,12.6µM,?,i,?,i,i,?
O=C(Cc1cccc(Cl)c1)N1CCn2c(nnc2-c2ccccc2)C1,2.8µM,?,i,i,i,i,?
COc1ccc(-c2noc(Nc3ccc(OC)c(OC)c3)n2)cc1,7.94µM,?,28.2µM,i,i,i,?
O=C(c1cccc(F)c1)N1CCCCCC1CN1CCOCC1 (centres undefined),nt,i,i,nt,nt,nt,nt
COc1ccccc1CNC(=O)c1ccc2nc(N3CCCCC3)sc2c1,nt,nt,nt,nt,i,i,i
COc1ccccc1C(=O)NCCn1ccn2nc(-c3ccc(C)cc3C)cc2c1=O,10µM,?,?,i,i,i,?
CS(=O)(=O)c1ccc(CN2C[C@@H](F)[C@@H](OCc3nc4ccc(F)cc4[nH]3)C2)cc1,i,i,i,?,nt,nt,nt
CC(=O)Nc1ccc(C(=O)N2CCCN(c3cc(-c4ccc(Cl)cc4)[nH]n3)CC2)cc1,i,i,?,i,nt,nt,nt
Cc1c(C(=O)NCc2cccc(Br)c2)oc2ccc3c(c12)C(=O)CC(C)(C)O3,nt,nt,nt,nt,i,i,?
SMILES,FLuc inh-1,3T3 cytotox,HEK cytotox,NPR1 antag,FLuc SDR -ATP,FLuc SDR ATP,FLuc inh-2
CN(C)c1cccc(-c2ncc3c(n2)OCCN(c2ccccc2)C3=O)c1,1.58µM,?,?,i,?,?,12.8µM
COc1ccccc1Nc1ccnc(N2CCCC2C(=O)N2CCOCC2)n1 (centres undefined),nt,i,i,nt,nt,nt,nt
C=CCN(C)C(=O)[C@@H](C)C1CC[C@@]2(C)Cc3sc(NC(=O)CN(C)C)nc3[C@@H](C)[C@@H]2[C@H]1O (some centres undefined),12.6µM,i,i,i,i,i,i
Cc1ccc(C2=NC(c3ccccc3)=Nc3ccc(Cl)cc3N2)cc1,nt,nt,nt,nt,i,i,i
COc1ccccc1OCc1nc2ccccc2n1Cc1ccccc1,nt,nt,nt,nt,i,i,?
CC1(C)[C@H](Cc2cc(CC3CCCCC3)on2)C[C@@H]1NC(=O)C1CCCC1,i,?,?,?,nt,nt,nt
O=C(CCCS(=O)(=O)c1ccc(Cl)cc1)Nc1ccc(O)c(-c2nc3ccccc3s2)c1,nt,nt,nt,nt,i,i,i

# Source: PubChem BioAssay
